Values joined by “and” are separate entries in the source; they are usually repeats but may differ in a detail not shown here. Identical values can stand only once. Hit rate of the full screen: of about 290,000 compounds, about 260 (0.09%) were called active. Only a selection was taken, and actives are over-represented in it overall. Measured potencies and affinities stand elsewhere. A number with no mark means an inactive call. Rule as the data show it: active = inhibition above about 50%; inactive = the rest.
Molecular target: Kappa-type opioid receptor (Homo sapiens) (UniProt P41145)
Assay: KOR antagonists, beta-arrestin recruitment, cell-based, luminescence, uHTS (AID 1778)
Conditions: antagonist mode, stronger effect = higher value; at 10 µM unless noted

Chain of Kappa-type opioid receptor (Homo sapiens) (P41145 whole entry, looked up): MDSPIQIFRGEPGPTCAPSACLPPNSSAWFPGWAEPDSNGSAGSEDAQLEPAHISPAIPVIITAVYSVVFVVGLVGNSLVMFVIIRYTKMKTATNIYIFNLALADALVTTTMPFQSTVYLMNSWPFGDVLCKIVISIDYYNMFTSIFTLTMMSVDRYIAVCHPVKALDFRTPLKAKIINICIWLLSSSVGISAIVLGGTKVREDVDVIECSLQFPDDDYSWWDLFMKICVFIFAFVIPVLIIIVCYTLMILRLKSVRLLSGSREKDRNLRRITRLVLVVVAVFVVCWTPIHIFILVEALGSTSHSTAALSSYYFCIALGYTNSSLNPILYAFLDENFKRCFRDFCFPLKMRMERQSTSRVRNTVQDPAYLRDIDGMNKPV

| Structure (SMILES) | inhibition |
| --- | --- |
| CC(/C=C\c1cccnc1)=C/C(=O)O | -0.4% and 17.9% |
| CC(=O)NC1CC2CCCC(C1)N2Cc1ccc(C)cc1 (stereo unspecified) | -10% |
| O=C(Oc1ccc(Cl)c2cccnc12)c1ccco1 | 6.4% |
| CCCOc1ccc(C(=O)NNC(=S)NC(C)=O)cc1 | 19.1% |
| CCOc1ccc(C(=O)NCC(=O)OCC(=O)N2CCCCC2)cc1 | -18.2% |
| Cc1ccc(S(=O)(=O)N2CCOCC2)cc1C(=O)NC1CCSc2ccccc21 (stereo unspecified) | 27.2% |
| COc1ccc(OCC(=O)Nc2cc(NC(=O)c3ccco3)ccc2OC)cc1 | 4.9% |
| Cc1ccc(S(=O)(=O)NN)c(C)c1N1CCCC1=O | 24.2% |
| COC(=O)c1ccc(OC(=O)c2cccnc2SC)cc1 | -3.6% |
| Cc1ccc(Nc2nc3c(c(=O)[nH]2)CCCC3)cc1 | -0.9% |
| Cc1csc(NC(=S)Nc2cccc(Cl)c2)n1 | 57.9% (active) |
| COc1ccc(C(=O)/C=C/C(=O)N(Cc2ccccc2OC)C(C(=O)NC2CCCCC2)c2ccncc2)c(O)c1 (stereo unspecified) | 12.2% |
| CS(=O)(=O)Nc1cccc2cccnc12 | 30.9% |
| C(=C\CSc1ncn[nH]1)/CSc1ncn[nH]1 | 0.4% |
| O=[N+]([O-])c1c(NCCCO)cc(Sc2nc3ccccc3s2)c2nonc12 | 42.1% |
| O=C1COc2ccc(-c3csc(=Nc4ccc(OC(F)F)cc4)n3CC3CCCO3)cc2N1 (stereo unspecified) | 14.3% |
| Cc1ccc(/C=C2\SC(=S)N(c3cccnc3)C2=O)cc1 | -11.9% |
| CCn1c(=O)c2sccc2n2c(CCCC(=O)NCCc3ccc(S(N)(=O)=O)cc3)nnc12 | -3% |
| CCCN1C2CCCC1CC(NC(=O)c1ccccc1OCC)C2 (stereo unspecified) | 12% |
| CC(=O)NC(=S)Nc1cccc([N+](=O)[O-])c1 | 30.8% |
| COC(=O)CCC(=O)Nc1c(C)n(C)n(-c2ccccc2)c1=O | 22.3% [at 20 µM] |
| CCc1nnc(NC(=O)c2c(OC)cccc2OC)s1 | -5.6% |
| Cc1[nH][nH]c(=O)c1C(c1c(C)[nH][nH]c1=O)c1cn(Cc2ccccc2Cl)c2ccccc12 | -4% |

| Structure (SMILES) | inhibition |
| --- | --- |
| CCCN1C2CCCC1CC(NC(=O)c1ccc(F)cc1)C2 (stereo unspecified) | 22.4% |
| CN1/C(=C\C=O)C(C)(C)c2ccccc21 | -23.9% |
| Clc1ccc(SCc2cc(N3CCOCC3)nc(-c3ccccn3)n2)cc1 | 10.2% |
| COc1cc(NC(=O)CN2CCCCC2)c(C)cc1[N+](=O)[O-] | 13% |
| COc1ccc(N=Nc2ccc3ccccc3c2)c(O)c1 | -6.2% [at 20 µM] |
| O=C(Cn1ncc2ccccc21)N1CCc2ccccc21 | 1.2% |
| NNC(=S)Nc1cccc(Cl)c1 | 18.7% |
| Cc1nc(NC(=O)CSC2=NCCS2)sc1C(=O)N(C)C | -22.6% |
| Cc1ccc(S(=O)(=O)Nc2ccnc3ccccc23)cc1 | 6.9% |
| N#CCC(=O)NNC(=S)NC(=O)C(c1ccccc1)c1ccccc1 | -32.2% [at 20 µM] |
| Cc1ccc(-c2nnn(CC(=O)N(c3ccccc3)C(C(=O)NC3CCCC3)c3ccncc3)n2)o1 (stereo unspecified) | 5.7% |
| O=C(OCn1ncc(Cl)c(Cl)c1=O)c1ccc(F)cc1 | 5.2% |
| CCOc1ccccc1N(C(=O)c1snc(C(N)=O)c1N)C(C(=O)NC1CCCC1)c1cccs1 (stereo unspecified) | -14.9% |
| O=C1C(Oc2ccccc2)C(c2ccc3c(c2)OCO3)N1CCc1ccc(F)cc1 (stereo unspecified) | 64% (active) |
| Cc1cccc(-n2c(SCc3ccc(C#N)cc3)nnc2-c2c[nH]c3ccccc23)c1 | 6.1% |
| CCS(=O)(=O)c1ccc(N=Nc2ccc(O)c3ncccc23)c(OC)c1 | 14% |
| C/C(=N\NC(=O)c1ccc(F)cc1)c1ccccn1 | 86.6% (active) |
| O=C(Nc1nnc(SCc2ccc(F)cc2)s1)c1cnccn1 | -29.3% [at 20 µM] |
| CCSc1nc2c(cnn2-c2ccc(C)cc2)c(=O)[nH]1 | -21.4% |
| O=C(CSc1nnc2c(Cl)cc(C(F)(F)F)cn12)N(Cc1ccccc1)Cc1ccccc1 | 1% |
| Oc1ccc(CN2CCCCC2)c2cccnc12 | -7.4% |
| Cc1cccnc1Nc1nc(-c2ccccc2)cs1 | 1.5% |
| COC(=O)CC(N)c1ccc(OC)c2ccccc12 (stereo unspecified) | 15.2% |
